Hit rate of the full screen: of about 5,500 compounds, about 2,000 (36%) were called active. Inconclusive results (about 18%) are left out. Cut-off read from the data, not from the text of the source: active = normalized growth mostly below about 0.91 (no sharp cut-off); inconclusive = no clear call, values can overlap the other calls; inactive = mostly above about 0.92. Some of the results follow.
Test: chemical genetic growth profiling, strain panel (AID 1159580);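 note: tested at 20 µM; growth read once vehicle control cultures reached saturation at 30 °C; 1 = growth at the plate median or of vehicle wells; lower values mean less growth of the strain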
Settings: S. cerevisiae deletion strains, growth OD

Measured: normalized growth

CNC(=O)[C@H]1O[C@@H](n2cnc3c(N)ncnc32)C(O)[C@H]1O (some centres undefined)
inactive: locus YAL013W, strain DEP1, stronger effect = lower value 0.987 | locus YAL040C, strain CLN3, stronger effect = lower value 0.989 | locus YDR363W, strain ESC2, stronger effect = lower value 1.07 | locus YER002W, strain NOP16, stronger effect = lower value 0.973 | locus YGR078C, strain PAC10, stronger effect = lower value 1 | locus YMR263W, strain SAP30, stronger effect = lower value 0.985 | locus YNL128W, strain TEP1, stronger effect = lower value 0.983 | locus YNL175C, strain NOP13, stronger effect = lower value 0.984 | locus YNL197C, strain WHI3, stronger effect = lower value 0.997 | locus YNL224C, strain SQS1, stronger effect = lower value 0.996 | locus YNL322C, strain KRE1, stronger effect = lower value 1.02 | locus YOR083W, strain WHI5 (second series), stronger effect = lower value 1.02 | locus YPL241C, strain CIN2, stronger effect = lower value 0.976

CSC1=NNC(c2nn(C)cc2Cl)S1 (centres undefined)
active: locus YAR019C, strain CDC15, stronger effect = lower value 0.366 | locus YBL105C, strain PKC1, stronger effect = lower value 0.509 | locus YBR135W, strain CKS1, stronger effect = lower value 0.582 | locus YBR136W, strain MEC1, stronger effect = lower value 0.565 | locus YBR160W, strain CDC28, stronger effect = lower value 0.644 | locus YDL017W, strain CDC7, stronger effect = lower value 0.586 | locus YDL028C, strain MPS1, stronger effect = lower value 0.551 | locus YDL101C, strain DUN1, stronger effect = lower value 0.206 | locus YDL108W, strain KIN28, stronger effect = lower value 0.653 | locus YDL132W, strain cdc53, stronger effect = lower value 0.472 | locus YDL214C, strain PRR2, stronger effect = lower value 0.145 | locus YDR052C, strain DBF4, stronger effect = lower value 0.874 | locus YDR054C, strain cdc34, stronger effect = lower value 0.318 | locus YDR226W, strain ADK1, stronger effect = lower value 0.511 | locus YDR477W, strain SNF1, stronger effect = lower value 0.134 | locus YER123W, strain YCK3, stronger effect = lower value 0.126 | locus YER133W, strain GLC7, stronger effect = lower value 0.138 | locus YFL009W, strain cdc4, stronger effect = lower value 0.282 | locus YFL029C, strain CAK1, stronger effect = lower value 0.374 | locus YFR003C, strain YPI1, stronger effect = lower value 0.594 | locus YFR019W, strain FAB1, stronger effect = lower value 0.148 | locus YFR028C, strain CDC14, stronger effect = lower value 0.444 | locus YGR040W, strain KSS1, stronger effect = lower value 0.13 | locus YGR052W, strain FMP48, stronger effect = lower value 0.131 | locus YGR092W, strain DBF2, stronger effect = lower value 0.117 | locus YHR030C, strain SLT2, stronger effect = lower value 0.178 | locus YHR079C, strain IRE1, stronger effect = lower value 0.214 | locus YHR082C, strain KSP1, stronger effect = lower value 0.236 | locus YHR205W, strain SCH9, stronger effect = lower value 0.0971 | locus YIL147C, strain SLN1, stronger effect = lower value 0.502 | locus YJL095W, strain BCK1, stronger effect = lower value 0.134 | locus YJL128C, strain PBS2, stronger effect = lower value 0.31 | locus YJL157C, strain FAR1, stronger effect = lower value 0.159 | locus YJR016C, strain ILV3, stronger effect = lower value 0.337 | locus YJR066W, strain TOR1 (second series), stronger effect = lower value 0.171 | locus YJR066W, strain TOR1, stronger effect = lower value 0.17 | locus YKL048C, strain ELM1, stronger effect = lower value 0.158 | locus YKL067W, strain YNK1, stronger effect = lower value 0.176 | locus YKL101W, strain HSL1, stronger effect = lower value 0.142 | locus YKL193C, strain SDS22, stronger effect = lower value 0.425 | locus YKL203C, strain TOR2, stronger effect = lower value 0.136 | locus YLR113W, strain HOG1, stronger effect = lower value 0.157 | locus YLR133W, strain CKI1, stronger effect = lower value 0.137 | locus YLR403W, strain SFP1, stronger effect = lower value 0.0487 | locus YML070W, strain DAK1, stronger effect = lower value 0.147 | locus YMR001C, strain CDC5, stronger effect = lower value 0.479 | locus YMR205C, strain PFK2 (second series), stronger effect = lower value 0.143 | locus YMR277W, strain FCP1, stronger effect = lower value 0.292 | locus YNL006W, strain LST8, stronger effect = lower value 0.372 | locus YNL020C, strain ARK1, stronger effect = lower value 0.126 | locus YNL161W, strain CBK1, stronger effect = lower value 0.393 | locus YNL183C, strain NPR1, stronger effect = lower value 0.112 | locus YNL207W, strain RIO2, stronger effect = lower value 0.448 | locus YNL222W, strain SSU72, stronger effect = lower value 0.455 | locus YNL307C, strain MCK1 (second series), stronger effect = lower value 0.122 | locus YOL078W, strain AVO1, stronger effect = lower value 0.415 | locus YOL136C, strain PFK27, stronger effect = lower value 0.116 | locus YOR061W, strain CKA2, stronger effect = lower value 0.118 | locus YOR119C, strain RIO1, stronger effect = lower value 0.156 | locus YOR231W, strain MKK1, stronger effect = lower value 0.222 | locus YOR329C, strain SCD5, stronger effect = lower value 0.487 | locus YPL031C, strain PHO85, stronger effect = lower value 0.128 | locus YPL153C, strain RAD53, stronger effect = lower value 0.121 | locus YPL204W, strain HRR25, stronger effect = lower value 0.16 | locus YPL209C, strain IPL1, stronger effect = lower value 0.595 | locus YPL256C, strain CLN2, stronger effect = lower value 0.177 | locus YPR025C, strain CCL1, stronger effect = lower value 0.511 | locus YPR106W, strain ISR1, stronger effect = lower value 0.395 | locus YPR111W, strain DBF20, stronger effect = lower value 0.525 | strain NNK1, stronger effect = lower value 0.199 | strain TSCII, stronger effect = lower value 0.337

Reference: PubChem BioAssay AID1159580 (chemical genetic matrix, 2015)
